Screening results as filed in PubChem BioAssay.
MITF primary = inhibitors of human MITF | O75030 | AlphaScreen MITF homodimerization, bead proximity signal | inhibition, % at 2.6 µM | actives 0.91% (n = 650,000); in the data active = inhibition above about 50%;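 note: 0% = vehicle wells with protein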
GPR151 activ = activators of human GPR151; Q8TDV0; PathHunter beta-arrestin GPR151 cells, luminescence; activation, % at 11.2 µM; actives 1% (n = 650,000); AID 1508602; in the data active = activation above about 4.9%;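 note: 0% = median of compound wells and 100% = cells with positive control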
FBW7 activator = activators of human E3 ligase FBW7 | AlphaScreen FBW7–phospho-cyclin E peptide binding, activator screen | normalized activity (activation), % at 26.1 µM | actives 0.13% (n = 650,000); in the data active = normalized activity above about 1.9%;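 note: purified mutant Fbw7 with reduced substrate affinity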
Target sequence (Q969H0 whole entry, looked up): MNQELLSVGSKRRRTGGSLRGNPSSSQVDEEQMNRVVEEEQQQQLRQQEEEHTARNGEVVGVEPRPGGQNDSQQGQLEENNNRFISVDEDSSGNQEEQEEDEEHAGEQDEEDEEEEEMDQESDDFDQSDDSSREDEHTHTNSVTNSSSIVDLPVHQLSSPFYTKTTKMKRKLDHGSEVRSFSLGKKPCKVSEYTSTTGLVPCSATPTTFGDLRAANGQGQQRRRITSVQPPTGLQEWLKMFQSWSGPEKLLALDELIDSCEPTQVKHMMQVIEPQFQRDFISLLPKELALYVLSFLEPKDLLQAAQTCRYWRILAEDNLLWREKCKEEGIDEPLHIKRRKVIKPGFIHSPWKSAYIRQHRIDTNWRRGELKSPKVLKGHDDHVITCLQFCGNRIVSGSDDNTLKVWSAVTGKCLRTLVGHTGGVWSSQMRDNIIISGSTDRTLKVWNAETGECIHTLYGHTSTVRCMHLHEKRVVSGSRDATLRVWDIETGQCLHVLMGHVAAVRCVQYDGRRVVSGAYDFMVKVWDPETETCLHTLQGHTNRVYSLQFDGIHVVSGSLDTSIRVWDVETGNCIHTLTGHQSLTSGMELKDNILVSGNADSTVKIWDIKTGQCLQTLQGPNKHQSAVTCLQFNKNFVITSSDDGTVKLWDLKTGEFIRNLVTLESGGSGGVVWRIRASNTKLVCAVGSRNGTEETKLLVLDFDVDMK
TEAD-YAP inh = TEAD-YAP interaction inhibition. HEK-TIYL cells, TEAD-Gal4/YAP UAS-luciferase luminescence. inhibition, % at 9.12 µM. actives 1.4% (n = 640,000). AID 1259422; in the data active = inhibition above about 32%;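 note: 0% = median of test compound wells and 100% = reference inhibitor wells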
Active calls of the source: *. Sampled rows, rich in hits. Any-hit rate of the full collection: about 3.4%.

Screening CCn1c(SCc2cccnc2)nnc1-c1cc2ccccc2cc1O returned MITF primary -1.8, GPR151 activ -0.1, FBW7 activator -0.1 and TEAD-YAP inh 43.8*.
Screening N/C(=N\OC(=O)c1ccc(F)cc1)c1ccc(Br)cc1 returned MITF primary 1.0, GPR151 activ 1.0, FBW7 activator 2.1* and TEAD-YAP inh 1.4.
For CC(=O)Nc1ccc(Nc2nc(Nc3cnccn3)nc3c2ncn3C(C)C)cc1 the results were MITF primary 0.0, GPR151 activ -0.1, FBW7 activator -0.1 and TEAD-YAP inh 40.9*.
`Cc1cc(=S)cc(C)n1CCCn1ccnc1` gave MITF primary -5.3, GPR151 activ -0.1, FBW7 activator 0.5 and TEAD-YAP inh -1.7.
Cn1cc(/C=C2/NC(=O)N(c3cccc(Cl)c3)C2=O)c2ccccc21 was read as MITF primary 10.1, GPR151 activ 1.8, FBW7 activator 0.1 and TEAD-YAP inh 50.4*.
For CC1CC(C)CN(C(=O)CCNS(=O)(=O)c2ccc3c(c2)oc(=O)n3C)C1 (stereo not drawn) the results were MITF primary 9.1, GPR151 activ -0.1, FBW7 activator 0.2 and TEAD-YAP inh 6.1.
CC(Sc1nnc(C(F)(F)F)n1N)C(=O)NC(c1ccccc1)c1ccccc1 (stereo not drawn) was read as MITF primary -2.5, GPR151 activ -1.5, FBW7 activator -0.1 and TEAD-YAP inh 33.2*.
`CC1Oc2ccccc2N(CC(=O)N(C(C)C)C(C)C)C1=O` (stereo not drawn) gave MITF primary 8.2, GPR151 activ 0.8, FBW7 activator -0.2 and TEAD-YAP inh 50.8*.
Screening CCn1c(=O)[nH]c2cc(C(=O)NC3CCCCC3)ccc2c1=O returned MITF primary 10.4, GPR151 activ -0.2, FBW7 activator -0.1 and TEAD-YAP inh 2.0.
`CC1(C)CC(OC(=O)CCN2CCCCC2)CC(C)(C)N1` gave MITF primary -4.4, GPR151 activ 2.4, FBW7 activator -0.1 and TEAD-YAP inh -4.8.
`CNc1ccc(Cl)cc1C(=O)c1cc(OC)c(OC)c(OC)c1` gave MITF primary 14.7, GPR151 activ -0.4, FBW7 activator -0.1 and TEAD-YAP inh 53.8*.
Cc1cnc(NC(=O)c2ccccc2F)s1 was read as MITF primary 13.3, GPR151 activ -9.0, FBW7 activator 0.0 and TEAD-YAP inh 64.0*.
For CC(C)NC(=O)Cn1cnc2sc3c(c2c1=O)CCCC3 the results were MITF primary -1.1, GPR151 activ 1.6, FBW7 activator 0.1 and TEAD-YAP inh 13.8.
For C[C@H](NC(N)=O)C(=O)OCC(=O)NC(c1ccccc1)c1ccccc1 the results were MITF primary 0.1, GPR151 activ -0.2, FBW7 activator -0.2 and TEAD-YAP inh 0.9.
Screening COc1ccc2nc(Nc3nc(-c4ccccn4)cs3)sc2c1 returned MITF primary 51.4*, GPR151 activ 1.3, FBW7 activator -1.8 and TEAD-YAP inh 49.1*.
For CCCCc1ccc(-c2nc(Nc3ccc(C(F)(F)F)cc3)c3ccccc3n2)cc1 the results were MITF primary -8.2, GPR151 activ -0.2, FBW7 activator -0.1 and TEAD-YAP inh 37.5*.
Screening NC(=O)c1ccc2c(c1)CC(c1nc3ccc(-c4ccnc(N)n4)cc3[nH]1)CO2 (stereo not drawn) returned MITF primary 31.3, GPR151 activ -0.1, FBW7 activator 1.0 and TEAD-YAP inh 1.3.
`N#CC1(C#N)[C@H](c2cccnc2)[C@@H](C(=O)c2ccccc2)N2c3ccc(Cl)cc3C=C[C@@H]21` gave MITF primary 11.4, GPR151 activ 1.2, FBW7 activator -0.1 and TEAD-YAP inh -4.0.
For Cc1sc(NC(=O)c2cnccn2)nc1-c1ccc2c(c1)CCN2C(=O)C1CCCCC1 the results were MITF primary 7.3, GPR151 activ 0.5, FBW7 activator -0.1 and TEAD-YAP inh -0.4.
COCCCn1c(C)cc(C(=O)CSc2nnc(-c3ccc(F)cc3)o2)c1C was read as MITF primary 2.1, GPR151 activ -0.5, FBW7 activator 0.2 and TEAD-YAP inh -5.2.
COc1ccc(N2C(=O)CC(SCCN)C2=O)cc1 (stereo not drawn) was read as MITF primary 26.9, GPR151 activ -1.1, FBW7 activator 2.5* and TEAD-YAP inh -29.5.
`CC(Sc1nccn1C)C(=O)NC(c1ccccc1)c1ccccc1` (stereo not drawn) gave MITF primary -18.2, GPR151 activ 0.0, FBW7 activator -0.1 and TEAD-YAP inh -0.6.
For Cc1cc(C)c2oc(-c3ccc(N)cc3O)nc2c1 the results were MITF primary 2.5, GPR151 activ -1.3, FBW7 activator -0.1 and TEAD-YAP inh 36.8*.
For CCOC(=O)N1CCc2c(sc3c2C(=O)NC(/C=C\c2ccccc2)N3)C1 (stereo not drawn) the results were MITF primary -9.5, GPR151 activ 0.7, FBW7 activator -0.1 and TEAD-YAP inh 50.5*.
O=[N+]([O-])c1ccccc1S(=O)(=O)N1CCN(Cc2ccsc2)CC1 was read as MITF primary 39.8, GPR151 activ 0.1, FBW7 activator -0.2 and TEAD-YAP inh 4.7.
Cc1c(/C=N/Nc2cccc3cccnc23)c(=O)n(-c2ccccc2)n1C was read as MITF primary 19.2, GPR151 activ -5.2, FBW7 activator -0.1 and TEAD-YAP inh 87.8*.
`CC(C)N(CCNc1nc(Nc2ccc(-n3ccnc3)cc2)nc2c1ncn2-c1ccsc1)C(C)C` gave MITF primary 14.6, GPR151 activ 1.5, FBW7 activator 0.0 and TEAD-YAP inh 51.1*.
Screening COc1cccc(NS(=O)(=O)c2ccc(OC)c(Cl)c2Cl)c1 returned MITF primary 4.5, GPR151 activ -0.2, FBW7 activator 0.0 and TEAD-YAP inh 11.9.
O=c1c(Cl)c(Cl)cnn1-c1ccccc1 was read as MITF primary -4.0, GPR151 activ 0.3, FBW7 activator 0.0 and TEAD-YAP inh 92.8*.
Oc1c(Cl)cc(CN2CCCC2)c2cccnc12 was read as MITF primary 112.8*, GPR151 activ -1.3, FBW7 activator -0.7 and TEAD-YAP inh 93.4*.
O=C(CNC1CCCCCC1)Nc1ccc(C(=O)N2CCCCC2)cc1 was read as MITF primary 44.1, GPR151 activ -1.0, FBW7 activator 0.0 and TEAD-YAP inh 10.6.
`c1ccc(N2CCN(c3nc(Nc4ccc(N5CCOCC5)cc4)c4ncn(C5CCCCC5)c4n3)CC2)nc1` gave MITF primary 51.7*, GPR151 activ -0.7, FBW7 activator -0.4 and TEAD-YAP inh 24.5.
For c1ccc(-c2cc(N3CCC4(CC3)OCCO4)nc(-c3ccccn3)n2)cc1 the results were MITF primary 0.6, GPR151 activ 0.5, FBW7 activator -0.1 and TEAD-YAP inh 42.8*.
Screening CC1CCN(Cc2cc(Cl)c3cccnc3c2O)CC1 returned MITF primary 42.9, GPR151 activ 3.8, FBW7 activator -1.1 and TEAD-YAP inh 45.6*.
`CC(=O)Nc1cc(C(=O)O)ccc1Nc1ccc(OCc2ccccc2)cc1` gave MITF primary 8.1, GPR151 activ -0.1, FBW7 activator -0.1 and TEAD-YAP inh -0.5.
